{"source": "PubChem BioAssay (NCI)", "note": "Where “and” joins values, the source holds several entries; their conditions need not be identical. Equal entries are not always repeated. The panel holds about 79,000 compounds, 15% with a hit somewhere; the sample as a whole holds those more often. A number with no mark means an inactive call. Calls of active or inactive are those of the source. Cut-off read from the data, not from the text of the source: active = growth inhibition above about 70%; inactive = the rest."}
{"assay": "NCI Yeast Anticancer Drug Screen. Data for the bub3 strain (AID 167)", "settings": "S. cerevisiae bub3 mutant strain, at 50.0 µM, stronger effect = higher value", "how_it_was_run": "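Screening used yeast with an engineered genetic alteration affecting cell cycle control. Compound-exposed cultures were compared with vehicle cultures, and reduced growth was taken as inhibition.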"}
{"smiles": "CCOC(=O)c1ccc([N+](=O)[O-])o1", "growth inhibition": "91% (active)"}
{"smiles": "O=C(NCCc1c(-c2ccccc2)[nH]c2ccccc12)C(F)(F)F", "growth inhibition": "72.5% (active)"}
{"smiles": "CC(C)OC(=O)c1ccc(NCc2cc(O)ccc2O)cc1Cl", "growth inhibition": "88.9% (active)"}
{"smiles": "c1cc[c]([Sn]([NH]c2ncnc3[nH]cnc23)([NH]c2ncnc3[nH]cnc23)[c]2ccccc2)cc1", "growth inhibition": "57.4%"}
{"smiles": "CCCCCCCCCCCCCCCCCC(=O)OCC(COC(=O)CCCN)OC(=O)CCCN", "note": "(centres undefined)", "growth inhibition": "98.6% (active)"}
{"smiles": "CCCCN(CCCC)CCC(O)(c1ccc(OC)c2ccccc12)C(O)(CCN(CCCC)CCCC)c1ccc(OC)c2ccccc12", "note": "(centres undefined)", "growth inhibition": "99.2% (active)"}
{"smiles": "CC(C)(C)c1ccc(OC(=O)Nc2ccc(Cl)cc2[N+](=O)[O-])c(Br)c1", "growth inhibition": "20.1%"}
{"smiles": "CC(=O)Nc1cccc2cc(O)ccc12", "growth inhibition": "-11.8% and -11.7% and -4.3%"}
{"smiles": "O=[N+]([O-])c1ccc(NSc2ccccc2)cc1", "growth inhibition": "91.3% (active)"}
{"smiles": "COC(=O)CCC(NC(=S)N/N=C/c1ccccn1)C(=O)OC", "note": "(centres undefined)", "growth inhibition": "71.8% (active)"}
{"smiles": "O=C(Nc1ccccc1)OCCc1ccc(Br)cc1", "growth inhibition": "6.1%"}
{"smiles": "CC1=CC(O)C2CC1C2(C)C", "note": "(centres undefined)", "growth inhibition": "-6.5% and -10.9% and 2.05%"}
{"smiles": "Cc1[nH]c2ccccc2c1/C=C1\\C(=O)C2CCC1C2", "note": "(centres undefined)", "growth inhibition": "39%"}
{"smiles": "O=[N+]([O-])c1ccc2c(c1)OCO2", "growth inhibition": "37%"}
{"smiles": "CC(CO)[C@H]1OC(=O)C=C2[C@@]13O[C@@H]3[C@H]1OC(=O)[C@@]3(C)[C@H]4O[C@H]4C[C@@]2(C)[C@@H]13", "note": "(some centres undefined)", "growth inhibition": "88.8% (active)"}
{"smiles": "Cc1cc(C)nc(/C=C/c2ccc(/C=C/c3cc(C)cc(C)n3)cc2)c1", "growth inhibition": "0.4%"}
{"smiles": "O=C1C=CC(=O)N1c1cccc(F)c1", "growth inhibition": "99.6% (active)"}
{"smiles": "COc1ccc(C(=O)C(CN2CCCC2)CN2CCCC2)cc1", "growth inhibition": "59.5%"}
{"smiles": "O=C1NN(C2=NNC3(C(=O)N2)c2ccccc2-c2ccccc23)C(c2ccccc2)=N/C1=C/c1ccc(O)cc1", "growth inhibition": "81.5% (active)"}
{"smiles": "CC1=NN(C(=O)c2ccc(Cl)cc2)C(=O)C1N=Nc1ccc(S(=O)(=O)Nc2ncccn2)cc1", "note": "(centres undefined)", "growth inhibition": "-6.7%"}
{"smiles": "CCN(CC)CCCNc1ncc(C)c2c1c1ccc3c(O)cccc3c1n2C", "growth inhibition": "-9.95%"}
{"smiles": "O=C1SCCN1/N=C/c1ccc([N+](=O)[O-])o1", "growth inhibition": "64.6%"}
{"smiles": "CC(C)(C)C1=NC(=S)SC2=NC(=O)C3(NN21)c1ccccc1-c1ccccc13", "growth inhibition": "91% (active)"}
{"smiles": "Nc1ncnc2c1ncn2C1OC(CO)C(O)C1O", "note": "(centres undefined)", "growth inhibition": "4.6% and 18.7% and 26.4%"}
{"smiles": "Clc1ccc2oc(N3CCCCC3)nc2c1", "growth inhibition": "99.2% (active)"}
{"smiles": "Cc1ccnc(NC(c2ccccc2)c2ccc3cccnc3c2O)c1", "note": "(centres undefined)", "growth inhibition": "98.7% (active)"}
{"smiles": "CC(=O)N(C1=C(Cl)C(=O)c2ccccc2C1=O)c1ccc(Cl)cc1", "growth inhibition": "79.8% (active)"}
{"smiles": "CSc1cc(C(=O)O)nc(N)n1", "growth inhibition": "-17.1%"}
{"smiles": "COc1ccc([C@H]2c3cc4c(cc3OC(O)(CO)[C@H]2C(=O)O)OCO4)c(OC)c1", "note": "(some centres undefined) (tested in a mixture with another compound)", "growth inhibition": "54.5%"}
{"smiles": "CC(C)C(C)OC(=O)Nc1cccc(O)c1", "note": "(centres undefined)", "growth inhibition": "2.3%"}
{"smiles": "O=C(CC1(O)C(=O)Nc2c(Cl)ccc(Cl)c21)c1ccc(Cl)cc1Cl", "note": "(centres undefined)", "growth inhibition": "93.7% (active)"}
{"smiles": "CCOC1(OCC)Oc2c(Cl)c(Cl)c(Cl)c(Cl)c2OC1(OCC)OCC", "growth inhibition": "98% (active)"}
{"smiles": "CCN(CC)CC(C)(C)C(=O)/C=C/c1ccc(Cl)c(Cl)c1", "growth inhibition": "98.8% (active)"}
{"smiles": "COc1cc(/C=C/C(C)=O)ccc1O", "growth inhibition": "1.7% and 3.35% and 4.4%"}
{"smiles": "O=c1c(NO)c([N+](=O)[O-])cnn1-c1ccccc1", "growth inhibition": "-3.6%"}
{"smiles": "O=C(O)C1C2CC3C(OC(=O)C31)C2Br", "note": "(centres undefined)", "growth inhibition": "-47.9% and 10.9% and 11.8%"}
{"smiles": "O=C(Cl)c1cc(-c2ccc(Cl)cc2)nc2c(Cl)cccc12", "growth inhibition": "74.2% (active)"}
{"smiles": "COC/C=N/Nc1ccc([N+](=O)[O-])cc1", "growth inhibition": "99% (active)"}
{"smiles": "Cn1c(N)c(NC(=O)CCl)c(=O)n(C)c1=O", "growth inhibition": "-2.45%"}
{"smiles": "CCOC(=O)C(C)(c1c(C)[nH]c2ccccc12)c1c(C)[nH]c2ccccc12", "growth inhibition": "95.5% (active)"}
{"assay": "NCI Yeast Anticancer Drug Screen. Data for the mlh1 rad18 strain (AID 175)", "settings": "S. cerevisiae mlh1 rad18 strain growth inhibition; at 5.0 µM (retest, dose inferred, filed as 0.5); stronger effect = higher value", "how_it_was_run": "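Yeast w/ defined DNA-repair lesions; compound exposure; growth vs vehicle controls → % inhibition.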"}
{"smiles": "CCOC(=O)c1ccc([N+](=O)[O-])o1", "growth inhibition": "2%"}
{"smiles": "O=C(NCCc1c(-c2ccccc2)[nH]c2ccccc12)C(F)(F)F", "growth inhibition": "3%"}
{"smiles": "CC(C)OC(=O)c1ccc(NCc2cc(O)ccc2O)cc1Cl", "growth inhibition": "49%"}
{"smiles": "c1cc[c]([Sn]([NH]c2ncnc3[nH]cnc23)([NH]c2ncnc3[nH]cnc23)[c]2ccccc2)cc1", "growth inhibition": "-7%"}
{"smiles": "CCCCCCCCCCCCCCCCCC(=O)OCC(COC(=O)CCCN)OC(=O)CCCN", "note": "(centres undefined)", "growth inhibition": "32%"}
{"smiles": "CCCCN(CCCC)CCC(O)(c1ccc(OC)c2ccccc12)C(O)(CCN(CCCC)CCCC)c1ccc(OC)c2ccccc12", "note": "(centres undefined)", "growth inhibition": "52%"}
{"smiles": "CC(C)(C)c1ccc(OC(=O)Nc2ccc(Cl)cc2[N+](=O)[O-])c(Br)c1", "growth inhibition": "10%"}
{"smiles": "O=[N+]([O-])c1ccc(NSc2ccccc2)cc1", "growth inhibition": "6%"}
{"smiles": "COC(=O)CCC(NC(=S)N/N=C/c1ccccn1)C(=O)OC", "note": "(centres undefined)", "growth inhibition": "-30%"}
{"smiles": "O=C(Nc1ccccc1)OCCc1ccc(Br)cc1", "growth inhibition": "-5%"}
{"smiles": "Cc1[nH]c2ccccc2c1/C=C1\\C(=O)C2CCC1C2", "note": "(centres undefined)", "growth inhibition": "-14%"}
{"smiles": "O=[N+]([O-])c1ccc2c(c1)OCO2", "growth inhibition": "-4%"}
{"smiles": "CC(CO)[C@H]1OC(=O)C=C2[C@@]13O[C@@H]3[C@H]1OC(=O)[C@@]3(C)[C@H]4O[C@H]4C[C@@]2(C)[C@@H]13", "note": "(some centres undefined)", "growth inhibition": "61%"}
{"smiles": "Cc1cc(C)nc(/C=C/c2ccc(/C=C/c3cc(C)cc(C)n3)cc2)c1", "growth inhibition": "-11%"}
{"smiles": "O=C1C=CC(=O)N1c1cccc(F)c1", "growth inhibition": "88% (active)"}
{"smiles": "COc1ccc(C(=O)C(CN2CCCC2)CN2CCCC2)cc1", "growth inhibition": "3%"}
{"smiles": "O=C1NN(C2=NNC3(C(=O)N2)c2ccccc2-c2ccccc23)C(c2ccccc2)=N/C1=C/c1ccc(O)cc1", "growth inhibition": "-43%"}
{"smiles": "CC1=NN(C(=O)c2ccc(Cl)cc2)C(=O)C1N=Nc1ccc(S(=O)(=O)Nc2ncccn2)cc1", "note": "(centres undefined)", "growth inhibition": "6%"}
{"smiles": "CCN(CC)CCCNc1ncc(C)c2c1c1ccc3c(O)cccc3c1n2C", "growth inhibition": "17%"}
{"smiles": "O=C1SCCN1/N=C/c1ccc([N+](=O)[O-])o1", "growth inhibition": "51%"}
{"smiles": "CC(C)(C)C1=NC(=S)SC2=NC(=O)C3(NN21)c1ccccc1-c1ccccc13", "growth inhibition": "6%"}
{"smiles": "Cc1ccnc(NC(c2ccccc2)c2ccc3cccnc3c2O)c1", "note": "(centres undefined)", "growth inhibition": "6%"}
{"smiles": "CC(=O)N(C1=C(Cl)C(=O)c2ccccc2C1=O)c1ccc(Cl)cc1", "growth inhibition": "99% (active)"}
{"smiles": "CSc1cc(C(=O)O)nc(N)n1", "growth inhibition": "4%"}
{"smiles": "COc1ccc([C@H]2c3cc4c(cc3OC(O)(CO)[C@H]2C(=O)O)OCO4)c(OC)c1", "note": "(some centres undefined) (tested in a mixture with another compound)", "growth inhibition": "6%"}
{"smiles": "CC(C)C(C)OC(=O)Nc1cccc(O)c1", "note": "(centres undefined)", "growth inhibition": "-144%"}
{"smiles": "O=C(CC1(O)C(=O)Nc2c(Cl)ccc(Cl)c21)c1ccc(Cl)cc1Cl", "note": "(centres undefined)", "growth inhibition": "19%"}
{"smiles": "CCOC1(OCC)Oc2c(Cl)c(Cl)c(Cl)c(Cl)c2OC1(OCC)OCC", "growth inhibition": "14%"}
{"smiles": "CCN(CC)CC(C)(C)C(=O)/C=C/c1ccc(Cl)c(Cl)c1", "growth inhibition": "8%"}
{"smiles": "O=c1c(NO)c([N+](=O)[O-])cnn1-c1ccccc1", "growth inhibition": "-23%"}
{"smiles": "O=C(Cl)c1cc(-c2ccc(Cl)cc2)nc2c(Cl)cccc12", "growth inhibition": "9%"}
{"smiles": "COC/C=N/Nc1ccc([N+](=O)[O-])cc1", "growth inhibition": "90% (active)"}
{"smiles": "Cn1c(N)c(NC(=O)CCl)c(=O)n(C)c1=O", "growth inhibition": "7%"}
{"smiles": "CCOC(=O)C(C)(c1c(C)[nH]c2ccccc12)c1c(C)[nH]c2ccccc12", "growth inhibition": "5%"}
